Some compounds were tested as several samples or in several runs, with calls that do not always agree. Activity calls are given as the source filed them. The calls were made as follows: active = hit-call score of the fitted dose curve at least 0.9, where 1 is the maximum; inactive = score below 0.9.
Assay: BSK_KF3CT_SRB: Viability Assessment in the BioMAP Diversity Plus: KF3CT Assay (AID 2283069);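 also: fitted for both signal gain and loss against DMSO baseline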
Conditions: primary human keratinocytes with fibroblasts
Procedure: BSK_KF3CT is a cell-based, multiplexed-readout assay that uses keratinocytes and foreskin fibroblasts, a human skin primary cell co-culture, with measurements taken at 24 hours after chemical dosing in a 96-well plate.BSK_KF3CT_SRB is an assay component measured in the BSK_KF3CT assay. It measures 0.1% sulforhodamine related to cell death using Sulforhodamine staining technology.Data from the assay component BSK_KF3CT_SRB was analyzed into 1 assay endpoint. This assay endpoint, BSK_KF3CT_SRB, was analyzed with bidirectional fitting relative to DMSO as the negative control and baseline of activity. Using a type of viability reporter, gain or loss-of-signal activity can be used to understand changes in the signaling. Furthermore, this assay endpoint can be referred to as a primary readout, because this assay has produced multiple assay endpoints where this one serves a signaling function. To generalize the intended target to other relatable targets, this assay endpoint is annotated to the cell morphology intended target family, where the subfamily is cell conformation.
The levels of cell surface (or secreted, indicated by the prefix "s") biomarker endpoints were measured by ELISA. Overt cytotoxicity to cells in confluent adherent cultures (all systems other than the BT system) was assessed by measuring total protein levels using sulforhodamine B (SRB) staining in parallel cultures at the time of biomarker measurements, indicated as SRB endpoints. For proliferation assays for adherent cell types, individual cell types are cultured at sub-confluence and relative cell numbers quantified by SRB staining at time points optimized for each system (48 h: 3C and CASM3C systems; 72 h: BT and HDF3CGF systems; 96 h: SAg system). SRB was performed by staining cells with 0.1% SRB after fixation with 10% TCA and reading wells at 560 nm.Viability and proliferation of PBMC (T cells) was quantified by Alamar Blue reduction for the SAg and BT systems. For PBMC viability (referred to as PBMC Cytotoxicity within the assay endpoint names), cells were plated (75,000/well in a 96-well plate) and then chemical samples added for 1 h before addition of activators, SEB and TSST-1 (20 ng/mL final concentration each). Cells were incubated for 90 h. Then, Alamar Blue (20 uL/well) (Invitrogen, Cat DAL1100) was added for 6 h, and the plates were read with a fluorescence microplate reader at 546/580 nm (excitation/emission). For PBMC proliferation, cells were plated and activated as above but incubated for only 16 h prior to addition of Alamar Blue. Plates were read after 6 h.

Row | Structure (SMILES) | AC50 | outcome
1 | CCCCC/C=C\C/C=C\CCCCCCCC(=O)OC | 31 µM (active) | 
2 | O=Nc1ccc(O)cc1 |  | inactive
3 | CCOC(=O)c1ccccc1C(=C1C=C(Br)C(=O)C(Br)=C1)c1cc(Br)c(O)c(Br)c1 | 3.4 µM (active) | inactive
4 | C=CC(=O)OCC(Br)CBr (configuration not stated) | 33.8 µM (active) | 
5 | CCCCNc1ccc(NCCCC)c2c1C(=O)c1ccccc1C2=O |  | inactive
6 | CCCCC(CC)COCC1CO1 (configuration not stated) |  | inactive
7 | c1ccc2c(c1)ccc1ncccc12 |  | inactive
8 | S=C(NC1CCCCC1)NC1CCCCC1 |  | inactive
9 | c1ccc2c(c1)ccc1cc3c(ccc4ccccc43)cc12 |  | inactive
10 | C=CC=CC=CCCCCC |  | inactive
11 | c1ccc(-c2ccccn2)nc1 |  | inactive
12 | CC1OC1C1CCC2(C)OC2C1 (configuration not stated) |  | inactive
13 | O=C(Nc1ccccc1SSc1ccccc1NC(=O)c1ccccc1)c1ccccc1 |  | inactive
14 | N#[N+]c1ccc2c(S(=O)(=O)[O-])cccc2c1O |  | inactive
15 | C=CCOc1c(Br)cc(Br)cc1Br | 27.8 µM (active) | 
16 | O=c1c2ccccc2oc2ccccc12 |  | inactive
17 | O=C(Cl)c1cc(C(=O)Cl)cc(C(=O)Cl)c1 | 33.2 µM (active) | 
18 | CCCCC(CC)COC(=O)c1ccccc1O (configuration not stated) |  | inactive

Row | Structure (SMILES) | AC50 | outcome
19 | CC(C)(c1cc(Br)c(OCCO)c(Br)c1)c1cc(Br)c(OCCO)c(Br)c1 | 9.41 µM (active) | 
20 | CCO[Si](C)(OCC)OCC |  | inactive
21 | C=CCOCC(O)CCl (configuration not stated) |  | inactive
22 | O=C(c1ccc(O)cc1)c1ccc(O)cc1O |  | inactive
23 | CCOc1nc(F)cc2nc(S(=O)(=O)Nc3c(Cl)cccc3C(=O)OC)nn12 |  | inactive
24 | C#CC1(O)CC[C@H]2[C@@H]3CCC4=CCCC[C@@H]4[C@H]3CC[C@@]21C (some centres not stated) | 30.6 µM (active) | 
25 | CCO[Si](CCCN=C=O)(OCC)OCC |  | inactive
26 | COCc1c(C(C)C)nc(C(C)C)c(/C=C/[C@@H](O)C[C@@H](O)CC(=O)O)c1-c1ccc(F)cc1 |  | inactive
27 | O=C1CCCN1CCO |  | inactive
28 | COc1ccc2nc(N)sc2c1 |  | inactive
29 | C/C=C\C/C=C/CCCCCCCCOC(C)=O |  | inactive
30 | CC(C)C(=O)C(C)C |  | inactive
31 | CCCCCCCCc1ccc(Nc2ccc(CCCCCCCC)cc2)cc1 |  | inactive
32 | CCCCCCCCCCCCCCCC[N+](C)(C)CC | 5.14 µM (active) | 
33 | Nc1ccc(N)c(Cl)c1 |  | inactive
34 | CN1C(=O)N(C)C(O)C1O (configuration not stated) |  | inactive
35 | CO[Si](OC)(OC)c1ccccc1 |  | inactive
36 | C=C[Si](OC(C)=O)(OC(C)=O)OC(C)=O |  | inactive

Reference: PubChem BioAssay (EPA / NIEHS)
